In PubChem BioAssay (EPA / NIEHS) one finds outcome data, which are given here for 40 molecules.

Records with an inconclusive call do not appear. Active and inactive are the calls of the source. How the source made its calls: active means hit-call score of the fitted dose curve at least 0.9, where 1 is the maximum; inconclusive means response in the unintended direction; inactive means score below 0.9.

human Retinoic Acid Receptor gamma (RARg), RARG (gene 5916), sequence (P13631 whole entry, looked up): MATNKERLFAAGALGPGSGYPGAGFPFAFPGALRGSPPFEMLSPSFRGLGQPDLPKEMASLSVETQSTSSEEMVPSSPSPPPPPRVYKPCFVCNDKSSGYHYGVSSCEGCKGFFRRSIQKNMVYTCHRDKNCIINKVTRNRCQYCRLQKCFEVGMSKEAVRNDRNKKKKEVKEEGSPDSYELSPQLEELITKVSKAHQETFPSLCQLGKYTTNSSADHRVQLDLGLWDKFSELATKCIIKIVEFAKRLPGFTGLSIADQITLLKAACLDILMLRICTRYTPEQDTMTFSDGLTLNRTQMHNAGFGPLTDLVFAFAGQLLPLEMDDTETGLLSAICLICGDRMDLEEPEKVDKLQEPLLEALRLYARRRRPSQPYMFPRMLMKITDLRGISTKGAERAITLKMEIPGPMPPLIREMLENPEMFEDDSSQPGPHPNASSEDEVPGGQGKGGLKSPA

This experiment addresses human Retinoic Acid Receptor gamma (RARg), RARG (gene 5916) (UniProt P13631). Kind of experiment: ATG_RARg_TRANS: Attagene TRANS-FACTORIAL HepG2 Assay for human Retinoic Acid Receptor gamma (RARg) (AID 2283009). Here is the method:
ATG_TRANS is a cell-based, multiplexed-readout assay that uses HepG2, a human liver cell line, with measurements taken at 24 hours after chemical dosing in a 24-well plate.ATG_RARg_TRANS is one of 30 assay component(s) measured or calculated from the ATG_TRANS assay. It is designed to make measurements of mRNA induction, a form of inducible reporter, as detected with fluorescence intensity signals by Reverse transcription polymerase chain reaction (RT-PCR) and Capillary electrophoresis technology.Data from the assay component ATG_RARg_TRANS was analyzed into 1 assay endpoint. This assay endpoint, ATG_RARg_TRANS, was analyzed in the positive analysis fitting direction relative to DMSO as the negative control and baseline of activity. Using a type of inducible reporter, measures of mRNA for gain-of-signal activity can be used to understand the reporter gene at the transcription factor-level as they relate to the gene RARG. Furthermore, this assay endpoint can be referred to as a primary readout, because this assay has produced multiple assay endpoints where this one serves a reporter gene function. To generalize the intended target to other relatable targets, this assay endpoint is annotated to the nuclear receptor intended target family, where the subfamily is non-steroidal.
Human liver HepG2 cells are transiently transfected with multiple reporter transcription units (MRTUs) in 6-well plates using FuGene 6 reagent (Roche; 3 ml FuGene/1 mg DNA). The MRTU constructs are regulated by a cis-regulating element (promoter). […] A major difference between the CIS and TRANS system is that in CIS activities of endogenous TFs are measured, whereas the TRANS assay evaluates changes in activities of exogenous, chimeric NR-Gal4 proteins. […] At the end of 24 hour incubation, total RNA was isolated using TriZol reagent (Invitrogen). The isolated RNA is then reverse-transcribed using oligo(dT) primer and Mo-MLV reverse transcriptase (Invitrogen) with DNAse I (Ambion) treatment for 30 min. The one-tenth of the produced cDNA was amplified by PCR using Taq DNA polymerase (Invitrogen) and two reporter sequence-specific primers. The PCR products were fluorescently labeled by primer extension with 6-arboxyfluorescein (6-FAM) 5'-labeled reporter sequence-specific primer (2 min at 95 C, 20 s at 68 C and 10 min at 72 C) and these products were digested with 5U of HpaI (New England Biolabs) for 2h at 37 C. […] The raw capillary electrophoresis data was processed using Attagraph software (Attagene).
Regarding `CCc1cccc(CC)c1`, the call was inactive.

For the molecule `CCOC(=O)c1ccc(C)cc1`, the call was inactive.

In the case of `CCCCCCCOC(=O)c1ccc(O)cc1`, the result was inactive.

Consider `O=S(=O)(O)c1ccc(N=Nc2c(O)ccc3ccccc23)cc1`, for which the molecule was classed as inactive.

As to `CC(C)OC(=O)c1ccccc1`, the outcome was inactive.

Regarding `CC1CC(=O)CC(C)(C)C1` (stereo not given), the result was inactive.

For `CC1=CP(=O)(c2ccccc2)CC1` (stereo not given), the result was inactive.

As for `O=C(Cl)c1ccc(C(=O)Cl)cc1`, the result was inactive.

For the molecule `N#Cc1ccc(C2CCCc3cncn32)cc1` (stereo not given), the outcome was inactive.

As to `CC(=O)CCC1=C(C)CCCC1(C)C`, the outcome was inactive.

`CCCC(CC)c1ccccc1` (stereo not given): the outcome was inactive.

As to `CCCCCCCO`, the molecule was classed as inactive.

As for `CCCCCCCCCCCCc1ccc(O)cc1`, the result was inactive.

On to `C=C[C@@]1(C)CC(=O)[C@]2(O)[C@@]3(C)[C@@H](O)CCC(C)(C)[C@@H]3[C@H](O)[C@H](OC(C)=O)[C@@]2(C)O1`, for which the outcome was inactive.

Turning to `CC(C)(C)C1CCC(=O)CC1`, the outcome was inactive.

As to `Oc1c(Cl)cc(Cl)c(Cl)c1Cl`, the molecule was called inactive.

As for `COc1nccnc1CC(C)C`, the molecule was called inactive.

On to `O=C(O)C(F)(F)C(F)(F)C(F)(F)C(F)(F)C(=O)O`, for which the outcome was inactive.

As for `Oc1ccccc1Cc1ccccc1O`, the result was inactive.

`CN(C)c1ccc2nc3ccc(=[N+](C)C)cc-3sc2c1`: the molecule was classed as inactive.

For the molecule `CCCc1ccc(O)c(OC)c1`, the outcome was inactive.

Consider `Cc1cccc(C(C)(C)C)c1O`, for which the molecule was called inactive.

Regarding `O=C(Cl)c1c(Cl)c(Cl)c(C(=O)Cl)c(Cl)c1Cl`, the result was inactive.

In the case of `CCCCCCCCCCCC(=O)OCC`, the molecule was classed as inactive.

`CCCCC(=O)O`: the call was inactive.

As for `C=CC(=O)OCC(C)OCC(C)OCC(C)OC(=O)C=C` (stereo not given), the call was inactive.

As to `Clc1cc(Cl)c(Cl)c(Cl)c1Cl`, the call was inactive.

For `N=C1C=CC(=C(c2ccc(N)cc2)c2ccc(N)cc2)C=C1`, the outcome was inactive.

Regarding `CCCCCCCCC(CO)CCCCCC` (stereo not given), the result was inactive.

For `CC(=O)c1ccc(S(=O)(=O)NC(=O)NC2CCCCC2)cc1`, the outcome was inactive.

As for `CC=C(C)C(C)=O`, the outcome was inactive.

`COc1ccc(-c2coc3cc(O)cc(O)c3c2=O)cc1`: the molecule was classed as inactive.

Take `Oc1ccc(-c2ccccc2)c(Cl)c1`: the result was inactive.

Regarding `CCCCCCCC(=O)OCC`, the molecule was classed as inactive.

In the case of `CCOc1ccc(NC(N)=O)cc1`, the call was inactive.

Take `CC1=CCC2CC1C2(C)C` (stereo not given): the call was inactive.

As for `CC1=CC(C)C(C=O)CC1` (stereo not given), the call was inactive.

`CC1=NN(c2ccc(S(=O)(=O)O)cc2)C(=O)C1N=Nc1ccccc1` (stereo not given): the result was inactive.

In the case of `O=C(O[C@@H]1Cc2c(O)cc(O)cc2O[C@@H]1c1cc(O)c(O)c(O)c1)c1cc(O)c(O)c(O)c1`, the result was inactive.

Turning to `Cc1cc(C)c(C=O)c(C)c1`, the outcome was inactive.
